{"source": "the OligoGym collection", "data": [{"biological_target": "FGFR1", "assay": "pooled miR-30 sensor sort-seq; sequence = guide strand", "conditions": "shRNA", "values": [{"sequence": "TTACTGGGCTTGTCCATGCGGT", "sensor-assay potency score (higher = more potent)": -0.849}, {"sequence": "TCTCGGTGTATGCACTTCTTGG", "sensor-assay potency score (higher = more potent)": -1.66}, {"sequence": "TAGCGGTGCAGAGTGTGGCTGT", "sensor-assay potency score (higher = more potent)": -0.244}, {"sequence": "TGAACTTCACTGTCTTGGCAGC", "sensor-assay potency score (higher = more potent)": -0.906}, {"sequence": "TCATTCTCCACAATGCAGGTGT", "sensor-assay potency score (higher = more potent)": 0.557}, {"sequence": "TCTTAAGTGAAGCACCTCCATC", "sensor-assay potency score (higher = more potent)": -1.39}, {"sequence": "TTTGTGTTTTCTTCATAGCTAT", "sensor-assay potency score (higher = more potent)": -0.428}, {"sequence": "TTGTCGGTGGTATTAACTCCAG", "sensor-assay potency score (higher = more potent)": -1.38}, {"sequence": "TTCATCATCTCCATTTCTGAGA", "sensor-assay potency score (higher = more potent)": -0.548}]}, {"biological_target": "FHOD1", "assay": "pooled miR-30 sensor sort-seq; sequence = guide strand", "conditions": "shRNA", "values": [{"sequence": "TTGTAGATGCTCCTCTCGCTGG", "sensor-assay potency score (higher = more potent)": -0.582}, {"sequence": "TTCTTCGATGTCTCCATCCTCC", "sensor-assay potency score (higher = more potent)": -0.285}, {"sequence": "TAGCTTCTCAATGCCATCCTTG", "sensor-assay potency score (higher = more potent)": -0.31}, {"sequence": "TCTGTCTCGGTGATCATGCGTC", "sensor-assay potency score (higher = more potent)": -0.332}, {"sequence": "TTGCAGAGCACAATCCTCCAAC", "sensor-assay potency score (higher = more potent)": -0.554}, {"sequence": "TTTGTAGATGCTCCTCTCGCTG", "sensor-assay potency score (higher = more potent)": -1.11}, {"sequence": "TACAAACACCAACAGCAGCTTC", "sensor-assay potency score (higher = more potent)": -0.751}, {"sequence": "TCGTAGAGCACAAGCTGCGTGC", "sensor-assay potency score (higher = more potent)": -0.434}, {"sequence": "TTGTTGATGAGGGTGACCGTGT", "sensor-assay potency score (higher = more potent)": -0.769}, {"sequence": "ATGACTGTCAGCATCTCCCCGG", "sensor-assay potency score (higher = more potent)": -0.753}, {"sequence": "TTCTACAAACACCAACAGCAGC", "sensor-assay potency score (higher = more potent)": -1.07}]}]}
